Laboratory results from ChEMBL document CHEMBL4513143, “CO-ADD screening of University of Natural Resources and Life (Austria) compounds”.
Entries with a potency or affinity are not part of this list.

Columns and labels:
Staphylococcus aureus = conditions: Concentration 32 ug.mL-1; ASSAY_TEST Inhibition of Bacterial Growth; detection method Absorption (OD600); MEDIA CAMHB; plate type 384well; NBS; CORNING #3640; time 18 hr
Escherichia coli = conditions: Concentration 32 ug.mL-1; ASSAY_TEST Inhibition of Bacterial Growth; detection method Absorption (OD600); MEDIA CAMHB; plate type 384well; NBS; CORNING #3640; time 18 hr

## [N-]=[N+]=NC[C@H]1OC(O)[C@@H](O)[C@@H]1O (some centres not stated)
Staphylococcus aureus
  Inhibition: 29.31%
Escherichia coli
  Inhibition: 18.39%
